System: Vero E6 infected with SARS-CoV-2
Test: inhibition of SARS-CoV-2 cytopathic effect; higher = more antiviral protection, active = above 15
Settings: 48 h

Measured: inhibition of SARS-CoV-2 cytopathic effect

COCCCC/C(=N\OCCN)c1ccc(C(F)(F)F)cc1 [fluvoxamine]
inactive: 1 nM 6.3% | 8.33 nM 3.03% | 100 nM -1.16% | 833.33 nM -0.69% | 10000 nM -6.73%

Cc1cc2c(cc1CC(=O)c1sccc1S(=O)(=O)Nc1onc(C)c1Cl)OCO2 [sitaxentan]
inactive: 1 nM -0.88% | 8.33 nM -1.81% | 100 nM 0.75% | 833.33 nM 1.22% | 10000 nM 1.37%

C[C@H]1CCc2c(cc(Br)c(F)c2Br)N1C=O
inactive: 1 nM -0.42% | 8.33 nM -1.13% | 100 nM -1.55% | 833.33 nM -0.53% | 10000 nM -1.25%

O=C(NCNC(=O)NC1C(=O)NC(=O)N1CO)NC1C(=O)NC(=O)N1CO (stereo not given) [imidurea]
inactive: 1 nM -0.15% | 8.33 nM 0.45% | 100 nM -1.76% | 833.33 nM -1.38% | 10000 nM 0.38%

CCN1C[C@]2(OC(=O)c3ccccc3NC(C)=O)CC[C@H](OC)[C@@]34[C@@H]2C[C@@H]([C@@H]13)[C@@]1(O)C[C@H](OC)[C@H]2C[C@@H]4[C@]1(O)[C@H]2OC [lappaconite]
inactive: 1 nM 6.58% | 8.33 nM 2.61% | 100 nM 1.75% | 833.33 nM 0.15% | 10000 nM 0.28%

COC(=O)c1ccc2c(c1)NC(=O)/C2=C(\Nc1ccc(N(C)C(=O)CN2CCN(C)CC2)cc1)c1ccccc1 [nintedanib]
inactive: 1 nM -1.36% | 8.33 nM -3% | 100 nM -0.71% | 833.33 nM 0.19% | 10000 nM 0%

Cn1nnc(-c2ccc(-c3ccc(N4C[C@H](CO)OC4=O)cc3F)cn2)n1 [tedizolid]
inactive: 1 nM -0.87% | 8.33 nM 1.38% | 100 nM -1.69% | 833.33 nM 0.43% | 10000 nM -0.79%

C[C@]12CC[C@@H]3c4ccc(OC(=O)N(CCCl)CCCl)cc4CC[C@H]3[C@@H]1CC[C@@H]2OP(=O)(O)O [estramustine-phosphate]
inactive: 1 nM -1.79% | 8.33 nM 0.03% | 100 nM -0.34% | 833.33 nM -1.57% | 10000 nM -2.26%

CC(C)CCNC(=O)[C@H](CC(C)C)NC(=O)[C@H]1O[C@@H]1C(=O)O [loxistatin-acid]
inactive: 1 nM -1.03% | 8.33 nM -1.05% | 100 nM -0.89% | 833.33 nM 0.62% | 10000 nM 2.74%

Cn1c([N+](=O)[O-])cnc1COC(N)=O [ronidazole]
inactive: 1 nM 2.87% | 8.33 nM 0.97% | 100 nM 1.04% | 833.33 nM 2.17% | 10000 nM 2.12%

CC(C)(F)C[C@H](N[C@@H](c1ccc(-c2ccc(S(C)(=O)=O)cc2)cc1)C(F)(F)F)C(=O)NC1(C#N)CC1 [odanacatib]
inactive: 1 nM -3.88% | 8.33 nM -4.52% | 100 nM -3.49% | 833.33 nM -1.8% | 10000 nM 0.04%

O=C(Nc1cccc2c(=O)cc(-c3nnn[nH]3)oc12)c1ccc(OCCCCc2ccccc2)cc1 [pranlukast]
inactive: 1 nM -0.09% | 8.33 nM 2.87% | 100 nM 0.47% | 833.33 nM -3.27% | 10000 nM 1.15%

O=C(OOC(=O)c1ccccc1)c1ccccc1 [benzoyl-peroxide]
inactive: 1 nM 2.98% | 8.33 nM 2.38% | 100 nM -1.92% | 833.33 nM -1.86% | 10000 nM -0.05%

Cn1cc(-c2cnc3ccc4ccc(CS(=O)(=O)NCc5ccccn5)cc4c(=O)c3c2)cn1
inactive: 1 nM 1.02% | 8.33 nM 0.57% | 100 nM 1.94% | 833.33 nM 3.38% | 10000 nM 1.59%

COc1cc2c(NC3CCN(CC4CCCCC4)CC3)nc(N3CCCN(C(C)C)CC3)nc2cc1OCCCN1CCCCC1
inactive: 1 nM 0.74% | 8.33 nM -1.71% | 100 nM -3.06% | 833.33 nM 0.36% | 10000 nM -20.7%

O=C(O)c1cn(C2CC2)c2cc(N3CCNCC3)c(F)cc2c1=O [ciprofloxacin]
inactive: 1 nM -2.01% | 8.33 nM -1.59% | 100 nM 0.61% | 833.33 nM -0.98% | 10000 nM -2.99%

COCC1(CO)C(=O)C2CCN1CC2 (stereo not given)
inactive: 1 nM -1.69% | 8.33 nM -1.26% | 100 nM -0.44% | 833.33 nM -0.13% | 10000 nM 4.84%

Reference: the supplement of paper PMC13380429
